# From PubChem BioAssay (NCI)
# About 83,000 compounds went through this panel and 20% of them were active in at least one assay; those are over-represented in the sample as a whole.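 Single-concentration screen, 48 h exposure, 96-well plates. Endpoint: percent growth. Below 10 = active.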 A number with no mark means an inactive call. Activity calls are given as the source filed them.
# Tested on: HL-60(TB) leukemia
# Assay: NCI-60 one-dose screen, 48 h (100 = growth as untreated, 0 = no growth, -100 = all killed)
# Settings: 10 µM unless noted
row,Structure (SMILES),growth
1,COc1cc(C(=O)/C=C/c2c(Cl)nc3sccn23)cc(OC)c1OC,52.2%
2,CCC(=O)Oc1ccc(/C(=C(\C)c2ccccc2)c2ccc(OCCN3CCCCC3)cc2)cc1,68.2%
3,O=C(O)c1cc2c(s1)C(=O)c1sccc1C2=O,10.9%
4,c1ccc2sc(SSN3CC4CCC(CC4)C3)nc2c1,89.3%
5,CCCCCCCCC(C)C(=O)N1CCCC1C(=O)N1C(CC(=O)CC)CC(C)CC1C(=O)NC(C)C(=O)NC(C)(C)C(=O)NC(C)(C)C(=O)NC(C(=O)NC(C)C(=O)NC(C)(C)C(=O)NC(C)(C)C(=O)NC(C)CN(C)CCO)C(C)CC (stereo not given),-51.8% (active)
6,C/C(=N/NC(N)=S)C(=O)O,85.3%
7,O=C(CCl)c1ccc2c(c1)CCCC2,96.9%
8,COc1ccc(CCN2C(=O)CCSC2=S)cc1OC,98.1%
9,CC(=O)OC1CCC2(C)C(CCC3C4CC=C(C(C)=O)C4(C)OC(=O)CC32)C1 (stereo not given),-39.8% (active)
10,COc1cccc(-c2nc3sccn3c2-c2ccnc(NCCNS(=O)(=O)c3cccc(Cl)c3)c2)c1,15.6%
11,CCN(CC)CC#CCOC(=O)[C@]1(C)CCC[C@@]2(C)[C@H]1CC(C=O)=C1C=C(C(C)C)CC[C@@H]12,51.6%
12,Oc1ccc(N=Cc2ccccc2)cc1,0.519% (active)
13,O=C1Nc2ccc(Br)cc2C1=O,99.6%
14,COc1cc(C2C=C(c3cccc(NC(C)=O)c3)Nc3ncnn32)cc(OC)c1OC (stereo not given),-35.2% (active)
15,CCCCCCCNC(=O)CCCNc1ncnc2c1ncn2-c1cccc(C(C)O)c1 (stereo not given),24%
